Screening data: PubChem BioAssay, several laboratories
The list is not random: actives were taken first. Their share in the collection is about 2.2%.
BaF3 parental = parental Ba/F3 viability inhibition as JAK2V617F counter-screen. CellTiter-Glo ATP luminescence. inhibition, % at 5.6 µM. actives 1.1% (n = 220,000). AID 1486;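 active means inhibition above a per-campaign cutoff, the mean inhibition of all tested compounds plus 3 SD, cut at about 27% in these data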;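 further: 0% = DMSO wells and 100% = JAK Inhibitor I control wells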
aSyn UTR inh = 5' untranslated region of α-synuclein, MLPCN primary screen | alpha-synuclein 5'UTR reporter, inhibitor activity | inhibition, % (tested at 7.5 µM) | actives 0.82% (n = 300,000) | AID 1813; in the data active means inhibition above about 60%;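 further: H4 neuroglioblastoma cells stably carrying SNCA 5'UTR luciferase fusion; 0% = DMSO wells and 100% = positive control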
KLF5 inhibitor = suppresses KLF5 promoter-driven expression; actives 0.23% (n = 290,000); DLD-1 KLF5 promoter-luciferase reporter, luminescence; AID 1700; inhibition, % at 5 µM;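 active means inhibition above a per-plate limit of that plate's mean compound inhibition plus 3 SD, cut at about 60% in these data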;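 further: 0% = DMSO wells and 100% = LY294002 at 200 µM; higher means less KLF5 promoter-driven luciferase light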
Ba/F3 V617F tox = lowers viability of Ba/F3 cells expressing EpoR and JAK2V617F. ATP luminescence. inhibition, % at 5.6 µM. actives 1.1% (n = 220,000). AID 1446;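 active means inhibition above the campaign mean plus 3 SD over all tested compounds, cut at about 24% in these data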;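 further: cytokine-independent growth of Ba/F3 cells driven by EpoR plus mutant JAK2; 0% = DMSO-treated cells and 100% = JAK inhibitor I control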
APP transl inh = APP translation inhibition; SH-SY5Y APP 5'UTR-luciferase reporter, luminescence; inhibition, % at 2 µM; actives 0.82% (n = 190,000);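 active means inhibition above a set limit, derived from the sample mean plus 3 SD, cut at about 45% in these data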
IEC-6 cytotox = counter-screen for KLF5 inhibitors: cytotoxicity in IEC-6 cells; IEC-6 cytotoxicity, luminescence viability; inhibition, % at 5 µM; actives 0.78% (n = 290,000); in the data active means inhibition above about 22%;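 further: 0% = plate median of test compound wells and 100% = cytotoxic reference compound wells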
Starred values were filed as active, the others as inactive.

Cc1ccccc1N1C(N)=NC(N)=NC1(C)C was read as BaF3 parental 56.9*, aSyn UTR inh 9.3, KLF5 inhibitor -16.6, Ba/F3 V617F tox 56.3*, APP transl inh -4.1 and IEC-6 cytotox -4.1.
Screening CN1/C(=C\C(=S)NC(=O)c2ccccc2Cl)C(C)(C)c2ccccc21 returned BaF3 parental 62.9*, aSyn UTR inh -25.7, KLF5 inhibitor -37.8, Ba/F3 V617F tox 69.7*, APP transl inh -21.1 and IEC-6 cytotox 7.7.
O=C(N/N=C/c1ccc(OC(=O)c2ccco2)cc1)c1ccc[n+]([O-])c1 was read as aSyn UTR inh 4.1.
Cc1cc(C)c2nc(NNC(=O)c3ccc(S(=O)(=O)N4CCCCC4)cc3)sc2c1 was read as BaF3 parental 6.4, aSyn UTR inh 45.6, KLF5 inhibitor 6.6, Ba/F3 V617F tox 1.0, APP transl inh 13.2 and IEC-6 cytotox 0.4.
For Cc1cc(NC(=O)Nc2ccc(Cl)c(Cl)c2)no1 the results were aSyn UTR inh -42.7.
`COc1ccc(/C=C/C(=O)c2cc(Br)ccc2OC(=O)c2ccco2)cc1OC` gave BaF3 parental 5.4, aSyn UTR inh -21.1, KLF5 inhibitor 5.2, Ba/F3 V617F tox 4.0, APP transl inh 86.6* and IEC-6 cytotox -0.2.
`Cc1ccc(NC(=O)N2CCCC2C(=O)NCCC2=CCCCC2)cc1` (stereo not drawn) gave BaF3 parental -1.4, aSyn UTR inh 17.4, KLF5 inhibitor -26.6, Ba/F3 V617F tox -2.5, APP transl inh 48.4* and IEC-6 cytotox 0.4.
`COc1ccc2c(c1)O[C@@H](c1cccc(C(F)(F)F)c1)[C@H](O)C2=O` gave BaF3 parental 5.4, aSyn UTR inh 62.4*, KLF5 inhibitor -13.8, Ba/F3 V617F tox 1.6, APP transl inh -1.8 and IEC-6 cytotox 7.9.
O=[N+]([O-])c1ccc(/C=N\NS(=O)(=O)c2ccc(F)cc2)o1 was read as aSyn UTR inh -9.1, KLF5 inhibitor -15.1 and IEC-6 cytotox -3.9.
C/C(=N\NC(=O)COc1ccccc1-c1ccccc1)c1cccnc1 was read as BaF3 parental 0.6, aSyn UTR inh 18.9, KLF5 inhibitor 7.7, Ba/F3 V617F tox -1.3, APP transl inh 16.1 and IEC-6 cytotox 7.5.
C/C(=C\c1ccccc1)C(=O)Nc1ccc(Cl)cn1 was read as aSyn UTR inh -180.1, KLF5 inhibitor -136.9 and IEC-6 cytotox 2.4.
Screening CCC(C(=O)c1ccccc1)N(C(=O)c1ccccc1Cl)N1C(=O)C2C3C=CC(C3)C2C1=O (stereo not drawn) returned BaF3 parental 94.6*, aSyn UTR inh 12.2, KLF5 inhibitor -16.0, Ba/F3 V617F tox -4.2, APP transl inh -14.9 and IEC-6 cytotox -0.2.
COc1ccc(C(=O)N/N=C/c2ccc(OC)c(COc3ccc(F)cc3)c2)cc1 was read as aSyn UTR inh 8.4, KLF5 inhibitor -4.3 and IEC-6 cytotox 5.2.
`CC(C)Oc1ccc(C(=O)Nc2nnc(SCC(=O)N3CCOCC3)s2)cc1` gave BaF3 parental 4.8, aSyn UTR inh 97.7*, KLF5 inhibitor -35.3, Ba/F3 V617F tox -0.8, APP transl inh -88.0 and IEC-6 cytotox 2.8.
N/C(=N\OC(=O)c1cc([N+](=O)[O-])ccc1Cl)c1cccnc1 was read as BaF3 parental 2.0, aSyn UTR inh 88.1*, KLF5 inhibitor -28.8, Ba/F3 V617F tox -1.5 and IEC-6 cytotox -0.5.
`CCOC(=O)Cc1ccc(NC(=O)c2ccc([N+](=O)[O-])cc2)cc1` gave BaF3 parental 33.4*, aSyn UTR inh -14.3, KLF5 inhibitor -18.5, Ba/F3 V617F tox -2.3, APP transl inh -2.8 and IEC-6 cytotox 3.5.
For COC(=O)[C@H](CCSC)NC(=O)NC1CC1 the results were BaF3 parental -3.0, aSyn UTR inh 25.0, KLF5 inhibitor -19.4, Ba/F3 V617F tox -2.7 and IEC-6 cytotox 6.9.
Cc1c(CCC(=O)N2CCC(C(=O)O)(c3ccccc3)CC2)c(=O)oc2cc3oc4c(c3cc12)CCCC4 was read as aSyn UTR inh 67.5*, KLF5 inhibitor -36.8 and IEC-6 cytotox 3.2.
`COc1ccccc1NS(=O)(=O)c1cccc(C(=O)N2CC(C)OC(C)C2)c1` (stereo not drawn) gave aSyn UTR inh 1.3.
For NC(=O)NC(CC(=O)OCC(=O)NC(=O)NCc1ccco1)c1ccc(Cl)cc1 (stereo not drawn) the results were BaF3 parental 2.0, aSyn UTR inh -11.7, KLF5 inhibitor -55.5, Ba/F3 V617F tox -1.9, APP transl inh 55.4* and IEC-6 cytotox 0.2.
`O=C(O)CCCc1ccc2c(c1)CCc1ccccc1-2` gave aSyn UTR inh 108.5*.
COc1ccc(C2=Nn3c(nnc3-c3ccncc3)SC2)cc1OC was read as BaF3 parental 1.4, aSyn UTR inh 71.8*, KLF5 inhibitor -2.5, Ba/F3 V617F tox 0.0, APP transl inh 9.4 and IEC-6 cytotox 0.4.
Screening Nc1ncn([C@@H]2O[C@H](CO)[C@@H](O)[C@H]2O)c(=O)n1 returned aSyn UTR inh 32.5.
Screening O=C(/C=N/NC(=O)c1ccc(Cl)cc1Cl)c1ccccc1 returned BaF3 parental -4.9, aSyn UTR inh -5.5, KLF5 inhibitor -24.6, Ba/F3 V617F tox 1.8 and IEC-6 cytotox 3.9.
For CN(CC1CCOCC1)C(=O)CC1C(=O)NCCN1CC(c1ccccc1)c1ccccc1 (stereo not drawn) the results were aSyn UTR inh -1.1, KLF5 inhibitor -23.1 and IEC-6 cytotox -2.7.
Screening COC(=O)c1cccc(NC(=O)/C=C/c2ccc3c(c2)OCO3)c1 returned BaF3 parental 15.6, aSyn UTR inh 102.3*, KLF5 inhibitor 5.5, Ba/F3 V617F tox 17.2, APP transl inh -11.8 and IEC-6 cytotox -9.7.
For CC(=O)NC12CC3CC(C1)CC(C(=O)Oc1ccc(N(C)S(=O)(=O)c4cc(C)ccc4C)cc1)(C3)C2 the results were aSyn UTR inh 15.8.
For CC(C)(C)C(=O)/C(=C\c1ccc([N+](=O)[O-])cc1)n1cncn1 the results were BaF3 parental 90.5*, aSyn UTR inh -276.5, KLF5 inhibitor 44.9, Ba/F3 V617F tox 96.7*, APP transl inh 92.6* and IEC-6 cytotox 23.2*.
CC(C)Cc1ccc(CN2CCCC(NC(=O)CCN3CCCO3)C2)cc1 (stereo not drawn) was read as aSyn UTR inh -56.5, KLF5 inhibitor -53.5 and IEC-6 cytotox -8.1.
`COc1cccc(C(=O)Nc2ccc3[nH]c(=O)[nH]c3c2)c1OC` gave aSyn UTR inh 67.8*, KLF5 inhibitor -13.5 and IEC-6 cytotox 3.8.
For CCc1n(CC(O)COCc2ccccc2)c2ccccc2[n+]1C (stereo not drawn) the results were BaF3 parental 48.8*, aSyn UTR inh -26.8, KLF5 inhibitor 19.2, Ba/F3 V617F tox 37.8*, APP transl inh -7.3 and IEC-6 cytotox -2.9.
